This is an account of results in PubChem BioAssay (NCI).

About 79,000 compounds went through this panel and 15% of them were active in at least one assay; those are over-represented in the sample as a whole. Unmarked numbers belong to inactive results. Activity calls are given as the source filed them. No stated cut-off is given here; in the data, active means growth inhibition above about 70%; inactive means the rest. Where a SMILES comes first, the peptide text is derived from it.

Experiment [1] in a line: NCI Yeast Anticancer Drug Screen. Data for the rad50 strain (AID 155).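 Further: 0% = growth of vehicle-only cultures of the same strain.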 As to conditions: S. cerevisiae rad50 strain growth inhibition; at 50.0 µM; active compounds read high. In outline: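 A DNA repair-deficient yeast mutant serves as the test organism; compound-induced growth inhibition is calculated against vehicle-treated cells.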
Experiment [2] is described as follows: NCI Yeast Anticancer Drug Screen. Data for the mec2-1 strain (AID 157). As to conditions: S. cerevisiae mec2-1 strain, at 50.0 µM, active compounds read high. An outline of the steps:
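Each compound was tested on mec2-1 yeast, a strain altered in DNA damage repair or cell cycle control. Growth inhibition is reported relative to vehicle.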

Experiment [3] in a line: NCI Yeast Anticancer Drug Screen. Data for the sgs1 mgt1 strain (AID 161).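 Further: 0% = growth of cultures given vehicle only.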 As to conditions: S. cerevisiae sgs1 mgt1 strain, at 50.0 µM, active compounds read high. An outline of the steps: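 Genetically altered yeast, compound exposure, growth inhibition relative to vehicle.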
Experiment [4] in a line: NCI Yeast Anticancer Drug Screen. Data for the cln2 rad14 strain (AID 165).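 Further: 0% = growth equal to vehicle treated cultures.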 The following applies: S. cerevisiae cln2 rad14 strain, at 50.0 µM, active compounds read high. An outline of the steps: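 Test compounds were added to cln2 rad14 yeast cultures; inhibition of growth was then determined by comparison with vehicle treatment.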
Experiment [5] is described as follows: NCI Yeast Anticancer Drug Screen. Data for the bub3 strain (AID 167). The following applies: S. cerevisiae bub3 mutant strain, at 50.0 µM, active compounds read high. An outline of the steps:
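Inhibition values come from growth of compound-treated mutant yeast normalised to vehicle-treated controls.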

Experiment [6] is described as follows: NCI Yeast Anticancer Drug Screen. Data for the mlh1 rad18 strain (AID 175). The following applies: S. cerevisiae mlh1 rad18 strain growth inhibition; at 50.0 µM; active compounds read high. An outline of the steps: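 Inhibition values reflect reduced growth of mutant yeast versus vehicle-treated controls following compound exposure; the mutations affect DNA damage repair.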

Consider `CCOC(=O)N1N=C(c2ccccc2)OC2(N3CCOCC3)CCC(C(C)(C)C)CC12` (stereo unspecified), for which the growth inhibition was 12.8% in experiment [1]; 5.1% in experiment [2]; 4.6% in experiment [3]; 5% in experiment [4]; -3% in experiment [5]; -2.4% in experiment [6].
On to `O=C1c2ccccc2-c2ccc3c4ccc5c6c(ccc(c7ccc1c2c73)c64)C(=O)c1ccccc1-5`, for which the growth inhibition in experiment [1] was 53.2%; in experiment [2], 23.4%; in experiment [3] it was 36.8%; in experiment [4], 30.6%; in experiment [5] it was 15.2%; in experiment [6], 37.5%.
As for `N#Cc1cc2c(n(C3OC(CO)C(O)C(O)C3O)c1=S)CCCCC2` (stereo unspecified), the growth inhibition in experiment [1] was -3.95%; in experiment [2], -16%; in experiment [3], -3.75%; in experiment [4], -0.75%; in experiment [5] it was 5.65%; in experiment [6] it was 24.1%.
Take `O=C1C2CCCCC2C(=O)N1O` (stereo unspecified): the growth inhibition in experiment [1] was 60.1%; in experiment [2], -1.5%; in experiment [3] it was 18.8%; in experiment [4], 16.6%; in experiment [5], 1.45%; in experiment [6], 9.25%.
As to `C=C(CN(C)C)c1ccccn1`, the growth inhibition is -11.9% in experiment [1]; -5.45% in experiment [2]; -2.3% in experiment [3]; -16.8% in experiment [4]; -13.3% in experiment [5]; -17.6% in experiment [6].
For the molecule `CC(C)CC(NC(=O)C(CCC(=O)O)NC(=O)CNC(=O)CNC(=O)C(CO)NC(=O)C(CC(C)C)NC(=O)C(NC(=O)C(CO)NC(=O)C(C)NC(=O)C(CCCNC(=N)N)NC(=O)C(C)NC(=O)CN)C(C)C)C(=O)NC(CC(=O)O)C(=O)NC(CCCNC(=N)N)C(=O)NC(Cc1c[nH]c2ccccc12)C(=O)NC(Cc1ccc(O)cc1)C(N)=O` (stereo unspecified) (H-GARASVLSGGELDRWY-NH2; configuration not given here), the growth inhibition in experiment [1] is 21.4%; in experiment [2], -7.15%; in experiment [3], 3.25%; in experiment [4], 8.4%; in experiment [5], -5.85%; in experiment [6] it was 11.7%.
Regarding `COCCOC(=O)CCC(C)=O`, the growth inhibition was 20.8% in experiment [1]; 15.1% in experiment [2]; 6.45% in experiment [3]; 7.8% in experiment [4]; -4.95% in experiment [5]; 10.7% in experiment [6].
Regarding `NNC(=O)CCSCCC(=O)NN`, the growth inhibition in experiment [1] was 7.85%; in experiment [2] it was -17.2%; in experiment [3], 3.4%; in experiment [4] it was -28.9%; in experiment [5], -5.95%; in experiment [6], -0.75%.
Consider `N#CC(C(=O)O)C1(C(C#N)C(=O)O)CCN(Cc2ccccc2)CC1` (stereo unspecified), for which the growth inhibition in experiment [1] was -9.9%; in experiment [2], -5.1%; in experiment [3] it was 40.5%; in experiment [4], -21.9%; in experiment [5] it was -2.15%; in experiment [6] it was -10.1%.
Take `COc1cc2c(SCCN(C)C)nc3ccccc3c2c2ccccc12`: the growth inhibition was 89.9% (active) in experiment [1]; 92.3% (active) in experiment [2]; 90.8% (active) in experiment [3]; 87.8% (active) in experiment [4]; 91.5% (active) in experiment [5]; 89.1% (active) in experiment [6].
In the case of `O=C(Nc1ccc2c(c1)OCO2)O/N=C\c1ccccn1`, the growth inhibition in experiment [1] is 9.15%; in experiment [2], 26.8%; in experiment [3], 17.7%; in experiment [4], 57.4%; in experiment [5] it was 9.4%; in experiment [6] it was 42.1%.
Regarding `CCN1C(NN)=NS(=O)(=O)c2ccccc21`, the growth inhibition was -31.1% in experiment [1]; -7.55% in experiment [2]; -15.2% in experiment [3]; -19.9% in experiment [4]; 8.2% in experiment [5]; 10.8% in experiment [6].
For `O=C1C(O)C(c2ccccc2)c2ccccc2N1c1ccccc1` (stereo unspecified), the growth inhibition was 2.2% in experiment [1]; 5.35% in experiment [2]; 1.8% in experiment [3]; -5.9% in experiment [4]; -9.75% in experiment [5]; 15.1% in experiment [6].
As to `O=c1c2ccccc2sc2nc(CCl)nn12`, the growth inhibition was 6.2% in experiment [1]; 4.25% in experiment [2]; 8.2% in experiment [3]; 16.8% in experiment [4]; 2.05% in experiment [5]; 47.2% in experiment [6].
On to `CCCCCCCCCCCCCCCCCCOCCOCCOCCOCCO`, for which the growth inhibition is -21.7% in experiment [1]; -10.3% in experiment [2]; -23.5% in experiment [3]; -43.5% in experiment [4]; -3.25% in experiment [5]; -19.5% in experiment [6].
For `CCCCCCCCCCCCCCCCCCOC(=O)c1cccnc1`, the growth inhibition in experiment [1] is 23.1%; in experiment [2] it was 10.3%; in experiment [3] it was 15.8%; in experiment [4], 20.7%; in experiment [5], 23.8%; in experiment [6], 27.3%.
On to `CCCCCCNC(=O)c1ccc(C(=O)NCCCCCC)cc1`, for which the growth inhibition in experiment [1] was 3.4%; in experiment [2] it was -13.3%; in experiment [3], -27%; in experiment [4], -19.5%; in experiment [5], 6%; in experiment [6] it was -31.9%.
Consider `COc1ccc(C(=O)c2cc3c(ccc4ccccc43)oc2=O)cc1`, for which the growth inhibition in experiment [1] is -3.7%; in experiment [2], 0.6%; in experiment [3], 7.2%; in experiment [4], 2.85%; in experiment [5], 23.9%; in experiment [6], -7.45%.
For `CCOC(=O)NC(=O)c1cn(CCCCCCOC(=O)NCCCCCCNC(=O)OCCCCCCn2cc(C(=O)NC(=O)OCC)c(=O)[nH]c2=O)c(=O)[nH]c1=O`, the growth inhibition in experiment [1] is 32%; in experiment [2], 14.6%; in experiment [3], 27.8%; in experiment [4], 28.8%; in experiment [5], 13.4%; in experiment [6] it was 28.4%.
`CC(=O)Nc1cc(Br)cc2c1-c1ccc(Br)cc1C2`: the growth inhibition in experiment [1] is 36.7%; in experiment [2], 14.7%; in experiment [3] it was 16.2%; in experiment [4], 8.2%; in experiment [5], 5.3%; in experiment [6] it was 23.4%.
As to `CCOC(COc1ccc2ccccc2c1)OCC`, the growth inhibition in experiment [1] was -18.6%; in experiment [2], 0.5%; in experiment [3], 0.55%; in experiment [4], -55.7%; in experiment [5], 6.9%; in experiment [6], -10.1%.
